Screen size: about 63,000 compounds; about 1,100 (1.7%) were called active. Cut-off read from the data, not from the text of the source: active = cytotoxicity above about 50%; inactive = the rest. For the sample, actives were picked, then their nearest neighbours and some compounds at random. Results with a measured potency or affinity are listed apart.

This experiment is described as follows: HPDE-C7 pancreatic duct cell viability loss – fluorescence, HTS (AID 430).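 Note: cells exposed to compound for 48 hours before viability readout; 0% = vehicle and 100% = reference cytotoxic drug.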 The note with it: HPDE-C7 pancreatic duct cells viability, at 10 µM, active compounds read high.
With `COc1ccc(C(=O)OCn2nnc3ccccc3c2=O)cc1OC`, the cytotoxicity is 6.3% (inactive). The value for `O=c1oc2cc(O)ccc2c2oc3cc(O)ccc3c12` was 9.7% (inactive); that for `Cc1nn(-c2ccccc2)c(OC(=O)c2cccs2)c1S(=O)(=O)c1ccccc1` was -5.8% (inactive); that for `O=C(CSCc1ccco1)c1cccs1` was -7.2% (inactive). As for `Cc1cccc(N2C(=O)SC(N(C)c3ccccc3)C2=O)c1` (configuration not stated), the cytotoxicity is -8.6% (inactive). The result for `CCOC(=O)Cc1nnc2c(Nc3ccc(Cl)cc3)nc3nonc3n12` reads 68.3% (active); that for `CCc1nc2ccc(C(=O)NCc3ccco3)cc2nc1CC`, 1.5% (inactive); that for `CC(C)c1ccc(Nc2nc(NCc3ccco3)nc(N3CCOCC3)n2)cc1`, 27.5% (inactive).

Take `O=C(CSc1nc2ccccc2c(=O)n1Cc1ccco1)NCc1ccco1`: the cytotoxicity is -1.8% (inactive). The result for `CC1(C)CC(=O)C(C=Nc2ccccc2)=C(O)C1` reads 2% (inactive). Consider `Cc1ccc(S(=O)(=O)N2CCN(C(=O)COC(=O)COc3ccccc3)CC2)cc1`, for which the cytotoxicity is 7.4% (inactive). With `c1ccc(-c2nnc3sc(-c4csc5c4CCCC5)nn23)cc1`, the cytotoxicity is 75% (active). The value for `Cn1c(Cn2c(=O)sc3ccccc32)nnc1SCC(=O)Nc1ccc(F)cc1` was -7.1% (inactive); that for `Cc1csc2nc(CCNS(=O)(=O)c3ccc4c(c3)OCCO4)cn12` was 3.5% (inactive). The result for `CC(=O)c1cccc(NC(=O)Cc2cccs2)c1` reads -5.3% (inactive); that for `O=C(Nc1ccc(F)cc1)C1CCCN(S(=O)(=O)c2cccc3cccnc23)C1` (configuration not stated), -10.4% (inactive); that for `CCc1ccc2c(COn3nnc4ccc(S(=O)(=O)N(C)C)cc43)cc(=O)oc2c1`, 59.1% (active). In the case of `CCOC(=O)Cc1nnc2c(Nc3ccccc3F)nc3nonc3n12`, the cytotoxicity is 61.6% (active). The result for `O=C(CCN1Cc2ccccc2C1)c1ccc2c(c1)OCCO2` reads -7.3% (inactive); that for `CCCCCC(=O)N1CCN(c2ccc(C(C)=O)cc2F)CC1`, -3.3% (inactive). For `C=CCn1c(SCC(=O)N2CCOCC2)nc2sc3c(c2c1=O)CCCC3`, the cytotoxicity was -1.2% (inactive). The value for `O=C(Cn1cnc2ccccc2c1=O)NCc1ccco1` was -1% (inactive); that for `Cc1cc(=O)[nH]c(SCc2cccc(Br)c2)n1` was 2.7% (inactive). The result for `CCCCOC(=O)c1ccc(NC(C)=O)cc1` reads -11.4% (inactive); that for `O=C(COc1ccccc1)Nc1nc2ccccc2[nH]1`, -9.3% (inactive).

On to `COCCNC(=O)NC(=O)COC(=O)C12CC3CC(CC(NC(C)=O)(C3)C1)C2`, for which the cytotoxicity is -1.4% (inactive). For `COc1ccc(C2CC(c3ccccc3)Nc3nc(NC(=O)c4cccs4)nn32)cc1` (configuration not stated), the cytotoxicity was -3.4% (inactive). For the compound `CCOc1ccc(-c2nnn(CC(=O)Nc3ccccc3OC)n2)cc1OCC`, the cytotoxicity was -3.5% (inactive).

On to `O=C1C(SC(F)(F)C(F)F)=C(C(F)(F)F)OC2C3C=CC(C3)C12` (configuration not stated), for which the cytotoxicity was 3.6% (inactive). The result for `COc1ccc(Cc2nc(-c3cccs3)no2)cc1OC` reads 5.9% (inactive); that for `CCOC(=O)N1CCN(CC(=O)Nc2cc(OCC)ccc2OCC)CC1`, -9.8% (inactive). `COc1ccccc1-c1nc(-c2ccncc2)no1`: the cytotoxicity was 2.1% (inactive).

For `CCn1c2ccccc2c2cc(NC(=O)c3ccco3)ccc21`, the cytotoxicity is 57.2% (active). The value for `COc1cc(S(=O)(=O)N2CCC(N3CCCCC3)CC2)ccc1-n1cnnn1` was 9.2% (inactive). The result for `Cc1ccc(Cl)cc1N1CCN(C(=O)C2CCN(c3nnc(-n4cccc4)s3)CC2)CC1` reads 43.7% (inactive). The result for `CCCCN(C(=O)NC(=O)Nc1c(C)cc(C)cc1C)S(C)(=O)=O` reads 4.6% (inactive); that for `COC(=O)c1ccccc1NC(=O)CSc1nnc(CNS(=O)(=O)c2ccc(C)cc2)n1C`, -12.6% (inactive). For `CC(C)c1nc2oc3c(NCC4CCCO4)ncnc3c2c2c1COC(C)(C)C2` (configuration not stated), the cytotoxicity is -14.6% (inactive). The result for `Cc1nc2c(c(=O)n1CCC1=CCCCC1)c1nc3ccccc3nc1n2/N=C/c1ccco1` reads 63.7% (active). The value for `COc1ccccc1NC(=O)C1=C(C)NC(SCC(=O)c2ccccc2)=C(C#N)C1c1ccco1` (configuration not stated) was 33.9% (inactive).

Consider `COCCOC(=O)c1[nH]c2c(c1C)C(=O)CC(c1cc(OC)ccc1OC)C2` (configuration not stated), for which the cytotoxicity was 16.4% (inactive).

With `COc1cc(OC)cc(-n2nnnc2SCC(=O)N2CCCC2)c1`, the cytotoxicity is -7.2% (inactive).

For the compound `CC(=O)CSc1ncnc2nc[nH]c12`, the cytotoxicity is 5.4% (inactive).

`CCOC(=O)c1[nH]c(C)c(C(=O)NC(C)CC)c1C` (configuration not stated): the cytotoxicity was 1.4% (inactive). For `Cc1ccccc1NC(=O)C1CCCN(S(=O)(=O)c2cnc[nH]2)C1` (configuration not stated), the cytotoxicity is -5.3% (inactive). In the case of `Cn1c(=O)c2cn(-c3ccc4c(c3)OCCO4)cc2n(C)c1=O`, the cytotoxicity was -24.9% (inactive).

For the compound `O=C(Nc1nnc(-c2ccccc2Cl)o1)c1cccnc1`, the cytotoxicity was 39.4% (inactive). Regarding `O=C(Nc1cccc(Cl)c1N1CCCC1)c1ccc(Br)o1`, the cytotoxicity is 75% (active).

On to `CCOC(=O)C1=C(CSc2nc(C)ccc2C#N)OC(N)=C(C#N)C1c1cccc(OC)c1OC` (configuration not stated), for which the cytotoxicity was 59.3% (active). For the compound `O=C(c1cnn2ccccc12)N(Cc1ccco1)C1CCCC1`, the cytotoxicity is -3.3% (inactive).

For the compound `Cc1ccc(C(C(=O)NC(C)(C)C)N(CC2CCCO2)C(=O)Cn2nnc(-c3ccc(C)o3)n2)cc1` (configuration not stated), the cytotoxicity is -0.4% (inactive). The result for `COc1ccc(-c2noc(-c3cc(Cl)ccc3Cl)n2)cc1OC` reads -2.3% (inactive); that for `COc1ccc(C(=O)c2ccc(N(C)C)cc2)c(OC)c1`, 68.7% (active); that for `CCSc1nnc(NC(=O)NC(CC)(C(F)(F)F)C(F)(F)F)s1`, 14.7% (inactive).

For the compound `CCc1cc(C(=O)Cc2nc3ccccc3[nH]2)c(O)cc1O`, the cytotoxicity is 9.1% (inactive). For `CCCn1c(SCC(=O)Nc2nnc(CC)s2)nnc1-c1ccco1`, the cytotoxicity is -5% (inactive). The value for `C=CCc1cc(C)ccc1OCC(O)CN1CCN(c2ccccc2)CC1` (configuration not stated) was 22.9% (inactive); that for `COc1ccc2cc3c(N)c(C(=O)NCc4ccco4)sc3nc2c1` was -0.3% (inactive). The result for `CN(C)c1ccc(C(=S)N2CCOCC2)cc1Br` reads -13.8% (inactive). The result for `O=C1CC(O)(C(F)(F)F)Oc2c1ccc1ccccc21` (configuration not stated) reads 82.3% (active); that for `COc1cc(NS(=O)(=O)c2ccc(OC)c(C)c2C)c(OC)cc1Cl`, 60.7% (active). In the case of `Cc1ccc2c(c1)nnn2C1CCN(CC(=O)Nc2ccccc2N2CCOCC2)CC1`, the cytotoxicity is 11% (inactive). On to `Cc1cccc(OCCCCCNCCO)c1`, for which the cytotoxicity was 9.6% (inactive).

As to `Nc1nonc1C(=O)NCCN=Cc1cc(Cc2ccccc2)cc(Br)c1O`, the cytotoxicity was 87.2% (active). On to `N#CCC(=O)N1CCn2c1nc1ccccc12`, for which the cytotoxicity was -11.2% (inactive).

For `COC(=O)c1[nH]c2cc(OC)ccc2c1NC(=O)CN1CCOCC1`, the cytotoxicity was 9.3% (inactive). Turning to `CC(C)CCNC(=O)c1cccc(Cl)c1`, the cytotoxicity is 1.2% (inactive). The result for `COC(=O)c1ccc(Oc2ccc3nnc(C)n3n2)cc1` reads -7.1% (inactive); that for `COc1cc(C2=NOC(C(=O)NCc3ccc(F)cc3)C2)cc(OC)c1OC` (configuration not stated), 63.4% (active); that for `Clc1ccccc1-c1nnc2sc(-c3ccncc3)nn12`, -13.4% (inactive). The result for `CC(=O)Nc1ccc(S(=O)(=O)N2CCC(c3nc4ccccc4[nH]3)CC2)cc1` reads 6.7% (inactive); that for `O=C(Nc1nc(-c2cccs2)c(-c2ccccc2)s1)c1ccco1`, 53.7% (active). Regarding `CCCc1[nH]nc2c1C(c1cc(OC)cc(OC)c1)C(C#N)=C(N)O2` (configuration not stated), the cytotoxicity is -4.3% (inactive).

For the compound `CCOC(=O)N1CCN(C(=O)CCc2c(C)nc3c(c(C)nn3-c3ccc(C)c(C)c3)c2C)CC1`, the cytotoxicity was -7.7% (inactive).

For `CCOC(=O)Cn1nnnc1C(CC)N(Cc1cccs1)Cc1cc2cc(C)ccc2[nH]c1=O` (configuration not stated), the cytotoxicity is 7.5% (inactive).

For `CC1=CC(C)(C)N(C(=O)c2ccc(F)cc2)c2cc3c(cc21)OCO3`, the cytotoxicity is -5.1% (inactive).

`COc1cc(Cl)c(S(=O)(=O)n2cnc(C)c2)cc1Cl`: the cytotoxicity was -0.2% (inactive). As for `CCOC(=O)C1=C(SCC(=O)Nc2ccccc2)NC(=O)C(C#N)C12CCCCC2` (configuration not stated), the cytotoxicity was 1.9% (inactive). The value for `CC1=NOC2(C1)N(C)c1ccccc1C2(C)C` (configuration not stated) was -10.1% (inactive). The value for `O=C(COc1ccc(Cl)cc1Cl)NCCCn1ccnc1` was -3.9% (inactive); that for `O=C(Oc1ccccc1C(=O)N1CCOCC1)c1ccc(Br)cc1` was -14.1% (inactive); that for `c1ccc2c(c1)nc(N1CCOCC1)c1c3ccccc3[nH]c21` was -21.6% (inactive). The result for `Cc1ccccc1C(=O)N1CCN(c2ccc(NC(=O)c3ccco3)cc2Cl)CC1` reads 11.7% (inactive).

Turning to `CCOc1ccc(C2CC(=O)c3c([nH]c(C(=O)OC)c3C)C2)cc1OC` (configuration not stated), the cytotoxicity was 2.6% (inactive). Regarding `O=C(CSc1ccc2nnc(-c3ccccc3)n2n1)N1CCN(c2ccccc2)CC1`, the cytotoxicity is -3.5% (inactive). The result for `O=C(Nc1ccc2c(c1)CCC2)c1cnn2c1NC(c1ccco1)CC2C(F)(F)F` (configuration not stated) reads -4.4% (inactive); that for `CCOC(=O)C1CCCN(C(=O)c2cn(CC)c3ccc(S(=O)(=O)N4CCCC4)cc3c2=O)C1` (configuration not stated), -6.2% (inactive); that for `CC1CCCCN1C(=O)c1cnn2c(C(F)(F)F)cc(-c3ccco3)nc12` (configuration not stated), -7.7% (inactive). The value for `CN(CCc1ccccn1)Cc1ccc(Cl)cc1` was -13.4% (inactive); that for `O=C(O)C1CCCN(S(=O)(=O)c2ccc(F)cc2)C1` (configuration not stated) was -13.4% (inactive); that for `O=C(OC1CCCCC1)c1ccc(NC(=O)c2ccco2)cc1` was 58.1% (active).

On to `O=C(Cn1nnc(-c2ccccc2NC(=O)c2cccs2)n1)Nc1ccccc1`, for which the cytotoxicity is -6.9% (inactive).

Source of the values: PubChem BioAssay AID430 (Sanford-Burnham Center for Chemical Genomics, 2006).
